The source of these data is PubChem BioAssay.

A number with no mark means an inactive call. Rule as the data show it: active = inhibition above about 30%; inactive = the rest.

A short description of the assay: growth suppression of yeast trafficking mutant, preliminary HTS, modulators of trafficking downstream of Golgi apparatus project, 1536-format plate, OD 615 nm (AID 637). The following applies: yeast transport mutant growth, absorbance 615 nm, 18 h; stronger effect = higher value.
In the case of `O=C1c2cccnc2C(=O)N1c1cccc(-c2nc3ccccc3o2)c1`, the inhibition is 3.65%.

In the case of `COc1ccc(S(=O)(=O)Nc2ccc3c(c2)OCO3)cc1Cl`, the inhibition was 12.1%.

Regarding `CC1CC(C)CN(CCCNC(=O)c2ccc3c(c2)NC(=O)C(N2CCCCC2)S3)C1` (configuration not stated), the inhibition is -7.14%.

In the case of `Cc1cc(NC(=O)C2CCCC2)nc2c1c(=O)oc1ccccc12`, the inhibition is 3.49%.

Regarding `Cc1cccc(NC(=O)CN(C)S(=O)(=O)c2ccccc2)n1`, the inhibition was 2.54%.

As to `O=C1c2ccccc2C(=O)N1CCCCN1CCN(CCCCN2C(=O)c3ccccc3C2=O)CC1`, the inhibition was 6.98%.

For the molecule `CCOC(=O)c1sc(NS(=O)(=O)c2ccc(NC(C)=O)cc2)nc1C`, the inhibition was 2.22%.

Consider `O=C(NCc1ccc(F)cc1)c1cc(-c2ccco2)on1`, for which the inhibition was -5.56%.

Regarding `COc1cccc(C(=O)Nc2cccc(C(=O)N3CCOCC3)c2)c1`, the inhibition was 0.32%.

As for `Cc1nc(SCC(=O)c2c[nH]c3ccccc23)n[nH]1`, the inhibition was -0.32%.

For `CCOC(=O)C1CCN(S(=O)(=O)c2cccc(-c3csc(C)n3)c2)CC1`, the inhibition was 3.81%.

Turning to `COc1ccc2c(c1)CCc1c(C(=O)N3CC4(C)CC3CC(C)(C)C4)noc1-2` (configuration not stated), the inhibition was -3.02%.

With `C=CCn1c(SCc2cc(=O)n3ccsc3n2)nnc1C1CCCCC1`, the inhibition is -0.16%.

As to `CCOC(=O)C1C(=O)NC(SCC(=O)Nc2nccs2)=C(C#N)C1c1ccccc1OCC` (configuration not stated), the inhibition was 7.78%.

In the case of `Cc1ccc(-c2nc(-c3cccnc3)no2)c(C)c1`, the inhibition was -9.52%.

Regarding `COC(=O)c1[nH]c(C)c(/C(O)=C2\C(=O)C(=O)N(CCCN3CCOCC3)C2c2ccccn2)c1C` (configuration not stated), the inhibition is -4.6%.

`CCOc1ccccc1NC(=O)CCSc1nc2n[nH]c(C)c2c(=N)n1-c1ccccc1Cl`: the inhibition is -3.5%.

For `CC(=O)c1cc(-c2ccccc2)n(CC(=O)N2CCN(C3CCCC3)CC2)c1C`, the inhibition was 0.95%.

For the molecule `O=c1ccn(Cc2ccccc2Cl)cc1`, the inhibition was -3.33%.

For the molecule `COC(=O)c1c(C(=O)OC)n(CCCN)c2ccc(C)cc12`, the inhibition was -1.11%.

Take `CN(CC(=O)Nc1ccccc1Cl)C(=O)COC(=O)CNC(=O)c1ccc(Br)o1`: the inhibition is 5.4%.

With `O=C(CN1C(=O)CC(c2ccccc2)=Nc2ccccc21)NCc1ccco1`, the inhibition is 13.5%.
